Holding throughout (test): DAPPL (digital affinity profiling via proximity ligation, sequencing); 10 mM Tris-HCl pH 7.5, 50 mM NaCl, 1 mM DTT, 4% glycerol, room temperature, 30 min; GST-TFs on glutathione beads, 16-mer random dsDNA library, 0.1% formaldehyde crosslink after washing; high values mean tight binding
What all share (details): protein: recombinant; tags: N-terminal GST; dsDNA, one strand shown

The target of assay [1] is CRX (Homo sapiens, UniProt O43186 1-299). In short, it runs like this: (§1)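 The binding signal reported is, for every hexamer, its read frequency for a factor over its read frequency for the tag-only sample. Reads came from pools of yeast-expressed, GST-fused human transcription factors on glutathione beads, barcoded with DNA and mixed with that sample, which were incubated with 200 nmole of a random double-stranded 16-mer DNA library in Tris/NaCl/DTT/glycerol buffer at room temperature for 30 min. After washing, the pools were crosslinked with 0.1% formaldehyde, proximity-ligated with BsaI/T4 ligase for 1 h at 37 °C, PCR-amplified and sequenced on an Illumina NextSeq500.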

In assay [2] the target is T1, ETS2 (Homo sapiens, UniProt P15036 1-469).
T1 sequence: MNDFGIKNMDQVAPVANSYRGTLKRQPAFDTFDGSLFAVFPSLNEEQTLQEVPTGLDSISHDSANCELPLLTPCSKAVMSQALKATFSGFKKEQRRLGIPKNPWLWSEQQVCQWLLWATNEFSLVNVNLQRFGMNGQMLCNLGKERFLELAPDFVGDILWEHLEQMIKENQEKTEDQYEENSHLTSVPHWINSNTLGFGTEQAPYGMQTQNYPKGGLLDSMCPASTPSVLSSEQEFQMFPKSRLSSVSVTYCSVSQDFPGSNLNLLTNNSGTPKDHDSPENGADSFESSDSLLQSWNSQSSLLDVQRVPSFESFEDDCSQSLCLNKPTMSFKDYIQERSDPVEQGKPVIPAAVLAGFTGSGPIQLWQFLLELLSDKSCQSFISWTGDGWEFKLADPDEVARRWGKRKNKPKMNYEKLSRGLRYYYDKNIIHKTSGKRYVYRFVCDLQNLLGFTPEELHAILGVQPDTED
Summed up: as §1

Assay [3] concerns the target T2, SPDEF (Homo sapiens, UniProt O95238 1-335).
T2 sequence: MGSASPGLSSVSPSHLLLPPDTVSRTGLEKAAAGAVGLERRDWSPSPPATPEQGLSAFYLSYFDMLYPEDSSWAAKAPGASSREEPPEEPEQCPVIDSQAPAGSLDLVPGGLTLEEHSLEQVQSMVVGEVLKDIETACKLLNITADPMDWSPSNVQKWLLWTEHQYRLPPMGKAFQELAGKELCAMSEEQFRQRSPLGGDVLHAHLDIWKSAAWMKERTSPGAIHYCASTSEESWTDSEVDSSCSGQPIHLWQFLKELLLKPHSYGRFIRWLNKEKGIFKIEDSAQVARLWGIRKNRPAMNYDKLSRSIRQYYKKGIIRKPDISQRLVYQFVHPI
Summed up: as §1

Assay [4] has as its target T3, ELF5 (Homo sapiens, UniProt Q9UKW6-2 1-255).
T3 sequence: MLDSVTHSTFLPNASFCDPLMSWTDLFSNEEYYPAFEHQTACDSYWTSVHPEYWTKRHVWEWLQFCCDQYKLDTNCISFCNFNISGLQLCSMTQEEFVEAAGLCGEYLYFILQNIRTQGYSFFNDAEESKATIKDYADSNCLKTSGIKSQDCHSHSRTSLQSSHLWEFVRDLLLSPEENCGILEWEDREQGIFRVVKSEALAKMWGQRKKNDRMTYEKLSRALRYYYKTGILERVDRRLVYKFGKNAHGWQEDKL
Summed up:
as §1

The target in assay [5] is T4, FEV (Homo sapiens, UniProt Q99581 1-238).
T4 sequence: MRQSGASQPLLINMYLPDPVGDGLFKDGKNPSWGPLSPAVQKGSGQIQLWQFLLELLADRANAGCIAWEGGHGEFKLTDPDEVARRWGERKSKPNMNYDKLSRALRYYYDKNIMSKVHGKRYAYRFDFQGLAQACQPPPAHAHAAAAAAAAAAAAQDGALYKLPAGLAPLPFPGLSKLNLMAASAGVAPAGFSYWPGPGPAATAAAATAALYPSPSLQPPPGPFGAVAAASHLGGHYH
Summed up:
as §1

Assay [6] addresses SPI1 (Homo sapiens, UniProt P17947 1-270). In short, it runs like this:
as §1

Chain of CRX (O43186 whole entry, the tested form may be a part): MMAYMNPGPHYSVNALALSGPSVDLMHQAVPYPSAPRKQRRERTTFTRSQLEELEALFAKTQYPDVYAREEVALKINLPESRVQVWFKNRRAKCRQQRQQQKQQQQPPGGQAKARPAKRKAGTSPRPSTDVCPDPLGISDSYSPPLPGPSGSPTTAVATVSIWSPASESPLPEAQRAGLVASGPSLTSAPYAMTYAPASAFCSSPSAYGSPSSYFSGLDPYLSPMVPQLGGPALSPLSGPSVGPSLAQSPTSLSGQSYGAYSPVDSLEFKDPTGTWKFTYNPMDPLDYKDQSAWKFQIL

Consider TGTGAT, for which the binding signal in assay [1] is 1.12 fold enrichment (6-mer frequency, TF over GST control); in assay [2], 1.09 fold enrichment (6-mer frequency, TF over GST control); in assay [3] it was 1.06 fold enrichment (6-mer frequency, TF over GST control). For the sequence ACCGTT, the binding signal in assay [3] was 1.01 fold enrichment (6-mer frequency, TF over GST control). GTTTGT: the binding signal in assay [3] was 1.01 fold enrichment (6-mer frequency, TF over GST control); in assay [4], 1.03 fold enrichment (6-mer frequency, TF over GST control). On to CCACAG, for which the binding signal in assay [5] was 1.01 fold enrichment (6-mer frequency, TF over GST control).

For CCATGG, the binding signal in assay [6] was 1.05 fold enrichment (6-mer frequency, TF over GST control). As for ATGCGT, the binding signal in assay [6] is 1.03 fold enrichment (6-mer frequency, TF over GST control); in assay [5], 1.01 fold enrichment (6-mer frequency, TF over GST control); in assay [2] it was 1.02 fold enrichment (6-mer frequency, TF over GST control); in assay [3], 1.07 fold enrichment (6-mer frequency, TF over GST control); in assay [4], 1.03 fold enrichment (6-mer frequency, TF over GST control). On to TCGTTA, for which the binding signal in assay [1] is 1.1 fold enrichment (6-mer frequency, TF over GST control). GCCGCA: the binding signal in assay [5] is 1.01 fold enrichment (6-mer frequency, TF over GST control); in assay [2], 1 fold enrichment (6-mer frequency, TF over GST control). Turning to CATGGC, the binding signal in assay [6] is 1.04 fold enrichment (6-mer frequency, TF over GST control); in assay [5], 1.04 fold enrichment (6-mer frequency, TF over GST control). For TGATTG, the binding signal is 1.04 fold enrichment (6-mer frequency, TF over GST control) in assay [6] and 1.01 fold enrichment (6-mer frequency, TF over GST control) in assay [2]. For GACGAC, the binding signal in assay [2] was 1.02 fold enrichment (6-mer frequency, TF over GST control); in assay [3], 1.04 fold enrichment (6-mer frequency, TF over GST control); in assay [4], 1.02 fold enrichment (6-mer frequency, TF over GST control).

For the sequence GCCGTC, in assay [3], the binding signal was 1.03 fold enrichment (6-mer frequency, TF over GST control). With AGTTTT, in assay [4], the binding signal was 1.01 fold enrichment (6-mer frequency, TF over GST control). In the case of GTCGAC, the binding signal was 1.08 fold enrichment (6-mer frequency, TF over GST control) in assay [6]; 1.02 fold enrichment (6-mer frequency, TF over GST control) in assay [5]; 1.04 fold enrichment (6-mer frequency, TF over GST control) in assay [2]; 1.06 fold enrichment (6-mer frequency, TF over GST control) in assay [3]. With CGCGGC, the binding signal in assay [6] was 1.05 fold enrichment (6-mer frequency, TF over GST control); in assay [5] it was 1.06 fold enrichment (6-mer frequency, TF over GST control); in assay [3], 1.04 fold enrichment (6-mer frequency, TF over GST control). GTGGCA: the binding signal is 1.04 fold enrichment (6-mer frequency, TF over GST control) in assay [6] and 1.09 fold enrichment (6-mer frequency, TF over GST control) in assay [5]. Take CACACC: the binding signal is 1.07 fold enrichment (6-mer frequency, TF over GST control) in assay [5]; 1.02 fold enrichment (6-mer frequency, TF over GST control) in assay [3]; 1.03 fold enrichment (6-mer frequency, TF over GST control) in assay [4]. On to CAAGCT, for which, in assay [1], the binding signal was 1.1 fold enrichment (6-mer frequency, TF over GST control).

For the sequence TCAGCC, the binding signal in assay [5] was 1.04 fold enrichment (6-mer frequency, TF over GST control); in assay [1] it was 1.17 fold enrichment (6-mer frequency, TF over GST control); in assay [2] it was 1 fold enrichment (6-mer frequency, TF over GST control); in assay [3], 1.03 fold enrichment (6-mer frequency, TF over GST control).

For the sequence GCAGCC, the binding signal in assay [5] is 1.03 fold enrichment (6-mer frequency, TF over GST control). With TGTCAA, the binding signal in assay [6] was 1 fold enrichment (6-mer frequency, TF over GST control); in assay [2], 1.03 fold enrichment (6-mer frequency, TF over GST control); in assay [4], 1.01 fold enrichment (6-mer frequency, TF over GST control). As for ATTGAG, the binding signal in assay [6] is 1 fold enrichment (6-mer frequency, TF over GST control); in assay [1] it was 1.11 fold enrichment (6-mer frequency, TF over GST control); in assay [2] it was 1 fold enrichment (6-mer frequency, TF over GST control); in assay [3], 1.01 fold enrichment (6-mer frequency, TF over GST control). In the case of CGGCCC, the binding signal in assay [5] was 1 fold enrichment (6-mer frequency, TF over GST control). Consider GTGCGC, for which the binding signal in assay [6] is 1.02 fold enrichment (6-mer frequency, TF over GST control).

GACGTT: the binding signal in assay [4] is 1.01 fold enrichment (6-mer frequency, TF over GST control). CAGCGC: the binding signal in assay [2] was 1.1 fold enrichment (6-mer frequency, TF over GST control). Consider GCATCT, for which the binding signal in assay [2] was 1.04 fold enrichment (6-mer frequency, TF over GST control). CGCACA: the binding signal in assay [5] was 1.02 fold enrichment (6-mer frequency, TF over GST control); in assay [2], 1.04 fold enrichment (6-mer frequency, TF over GST control); in assay [4], 1.04 fold enrichment (6-mer frequency, TF over GST control).

Consider CATCAG, for which the binding signal in assay [2] is 1 fold enrichment (6-mer frequency, TF over GST control). On to TGTTGG, for which the binding signal in assay [3] is 1 fold enrichment (6-mer frequency, TF over GST control). Turning to GACACT, the binding signal in assay [6] was 1.02 fold enrichment (6-mer frequency, TF over GST control); in assay [2], 1.05 fold enrichment (6-mer frequency, TF over GST control); in assay [4] it was 1.05 fold enrichment (6-mer frequency, TF over GST control).

On to CCTGGC, for which, in assay [6], the binding signal is 1.05 fold enrichment (6-mer frequency, TF over GST control). Take AGTTGC: the binding signal was 1.07 fold enrichment (6-mer frequency, TF over GST control) in assay [6] and 1.02 fold enrichment (6-mer frequency, TF over GST control) in assay [4]. As to CTGGTG, the binding signal in assay [6] was 1.04 fold enrichment (6-mer frequency, TF over GST control); in assay [3] it was 1.01 fold enrichment (6-mer frequency, TF over GST control). Regarding CCGGTG, the binding signal in assay [5] is 1.35 fold enrichment (6-mer frequency, TF over GST control); in assay [2], 1.02 fold enrichment (6-mer frequency, TF over GST control); in assay [3] it was 1.13 fold enrichment (6-mer frequency, TF over GST control). As to GGATGG, the binding signal in assay [2] was 1.03 fold enrichment (6-mer frequency, TF over GST control); in assay [3] it was 1.09 fold enrichment (6-mer frequency, TF over GST control); in assay [4], 1.03 fold enrichment (6-mer frequency, TF over GST control).

GACTCA: in assay [5], the binding signal was 1 fold enrichment (6-mer frequency, TF over GST control). ACAAAG: the binding signal in assay [2] was 1.01 fold enrichment (6-mer frequency, TF over GST control). For the sequence TCGTTG, the binding signal in assay [3] was 1.01 fold enrichment (6-mer frequency, TF over GST control). Consider CGGGCT, for which the binding signal in assay [5] is 1.01 fold enrichment (6-mer frequency, TF over GST control); in assay [2], 1.07 fold enrichment (6-mer frequency, TF over GST control); in assay [3], 1.07 fold enrichment (6-mer frequency, TF over GST control). Consider TTAGCC, for which, in assay [1], the binding signal is 2.22 fold enrichment (6-mer frequency, TF over GST control).

CACTAG: the binding signal is 1.06 fold enrichment (6-mer frequency, TF over GST control) in assay [6] and 1.01 fold enrichment (6-mer frequency, TF over GST control) in assay [2]. For the sequence GCCGAA, the binding signal in assay [2] is 1.04 fold enrichment (6-mer frequency, TF over GST control).

For TGGATC, the binding signal in assay [6] was 1.03 fold enrichment (6-mer frequency, TF over GST control); in assay [1], 1.15 fold enrichment (6-mer frequency, TF over GST control); in assay [3], 1.09 fold enrichment (6-mer frequency, TF over GST control). As to GTAGAT, the binding signal in assay [1] is 1.07 fold enrichment (6-mer frequency, TF over GST control); in assay [2], 1.02 fold enrichment (6-mer frequency, TF over GST control); in assay [3], 1.04 fold enrichment (6-mer frequency, TF over GST control). Take CAGACT: the binding signal in assay [5] is 1 fold enrichment (6-mer frequency, TF over GST control).

For the origin of these results see publication PMC7862700, “An all-to-all approach to the identification of sequence-specific readers for epigenetic DNA modifications on cytosine”.
